High-throughput results from PubChem BioAssay.
TGFb SMAD3 inh – TGF-b pathway inhibition. HepG2 CAGA-GFP TGF-b/SMAD3 reporter, GFP fluorescence, 18 h; TGF-beta stimulated, 500 pg/mL final. hit rate 1.2% among 410,000. Potency, µM (series often up to 46.1 µM), most hits filed as inhibitors; further: nearly all actives have a fitted effect of over 65% in size
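GFP signal (ex488/em500-530) from TGF-beta-stimulated HEPG2 CAGA-GFP cells, 500 pg/mL final, 18 h at 37 degrees C in DMEM plus 1% FBS, normalized to unstimulated and DMSO-stimulated controls.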
IL-1B inflam inh – inhibitors of inflammasome signaling (IL-1 beta secretion); THP-1 LPS/ATP IL-1B secretion, AlphaLISA, 16 h; hits give low values; activity change, % at 57.5 µM; hit rate 4.7% among 360,000; in the data active means activity change below about -50%; inconclusive means mostly about -30% to -49%
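Secreted IL-1B measured by AlphaLISA bead assay after 16 h compound exposure of THP-1 cells; compounds (final up to 57.5 uM) added 1 h before LPS (250 ng/mL) and ATP (1.25 mM) stimulation; lower signal means less secretion.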
HepG2 viability – HepG2 cytotoxicity, counter-screen for TGF-b inhibitors. HepG2 CAGA-GFP viability, ATP luminescence, 18 h. Potency, µM (doses to about 46.1 µM), most hits filed as cytotoxic. hit rate 0.76% among 410,000. AID 588856
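CellTiter-Glo luminescence gave cytotoxicity after 18 hours at 37 degrees C. The cells were HepG2 CAGA-GFP in 1% FBS DMEM, stimulated with 500 pg/mL TGF-beta after compound addition. %Activity was normalised to no-cell wells (complete cell-killing) and DMSO (no toxicity), and curves were fitted and classified.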
DT40 TDP1 no CPT – qHTS for Inhibitors of human tyrosyl-DNA phosphodiesterase 1 (TDP1): qHTS in cells in absence of CPT; DT40 Tdp1-/- hTDP1 cells, no CPT, ATP luminescence, 48 h; Potency, µM (highest dose often 46.2 µM), usual class: inhibitors; hit rate 15% among 420,000; further: nearly all actives have a fitted effect of over 55% in size
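Chicken DT40 Tdp1-/- cells stably complemented with human TDP1 were seeded at 400 cells/well with DMSO in place of 20 nM camptothecin. After compound pinning, cells grew at least 48 hr at 37 °C; viability read by CellTiter-Glo luminescence.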
TDP1 inh – TDP1 (human) enzyme inhibition; recombinant TDP1, AlphaScreen DNA substrate cleavage; Potency, µM (highest dose often 130 µM), usual class: inhibitors; hit rate 0.28% among 350,000; AID 485290; further: nearly all actives have a fitted effect of over 40% in size
Target sequence (Q9NUW8 whole entry, looked up): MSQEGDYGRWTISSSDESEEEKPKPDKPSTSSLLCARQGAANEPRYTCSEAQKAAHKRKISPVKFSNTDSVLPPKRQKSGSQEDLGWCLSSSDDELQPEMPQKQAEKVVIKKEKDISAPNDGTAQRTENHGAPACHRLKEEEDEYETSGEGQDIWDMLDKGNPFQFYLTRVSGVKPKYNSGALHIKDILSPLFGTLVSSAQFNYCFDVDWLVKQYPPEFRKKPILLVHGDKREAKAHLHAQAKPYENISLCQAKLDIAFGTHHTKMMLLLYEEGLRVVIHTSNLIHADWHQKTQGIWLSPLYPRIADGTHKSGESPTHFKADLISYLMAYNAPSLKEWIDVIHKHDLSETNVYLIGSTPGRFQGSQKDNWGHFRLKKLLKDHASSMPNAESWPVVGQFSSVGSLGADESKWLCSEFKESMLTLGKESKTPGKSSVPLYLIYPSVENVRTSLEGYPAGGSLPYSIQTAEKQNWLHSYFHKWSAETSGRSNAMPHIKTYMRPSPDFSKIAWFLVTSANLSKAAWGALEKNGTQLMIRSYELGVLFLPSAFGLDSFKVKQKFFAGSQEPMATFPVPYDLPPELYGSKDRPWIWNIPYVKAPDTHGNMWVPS
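Recombinant human Tdp1 (E. coli-expressed, 1 nM final) preincubated with compounds 15 min at room temperature, then 5'-biotin/3'-phosphotyrosine-FITC DNA substrate (15 nM final) added for 5 min. AlphaScreen beads (10 ug/ml final) added 10 min; cleavage lowers signal.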
DT40 TDP1 CPT – growth inhibition of DT40 Tdp1-/-;hTDP1 cells with camptothecin (screen for TDP1 inhibitors). Potency, µM (titrated, usually from 46.2 µM), actives largely listed as inhibitors. chicken DT40 Tdp1-/-;hTDP1 cells + 20 nM CPT, ATP luminescence, 48 h. hit rate 12% among 420,000. AID 686979; further: nearly all actives have a fitted effect of over 55% in size
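Chicken DT40 Tdp1-/- cells complemented with human TDP1, 400 cells/well, exposed to compounds plus 20 nM camptothecin for at least 48 h at 37 C; viability read as ATP content by CellTiter-Glo luminescence.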
Hits are given with their value; 0 = inactive; ? = inconclusive; - = not tested or not shown; [ ] = another dose, or the depositor's remark. An excerpt weighted towards active compounds, which were near 18% of everything screened. Unless noted, the call rests on the fitted dose curve; in most records, active means well fitted curve in the direction sought with a large enough effect; inconclusive means small, poorly fitted or top-dose-only effect, or another doubt; inactive means no such curve, though single readings can be large; an effect the other way counts as inactive or inconclusive.

SMILES | TGFb SMAD3 inh | IL-1B inflam inh | HepG2 viability | DT40 TDP1 no CPT | TDP1 inh | DT40 TDP1 CPT
COc1ccc(Cl)cc1NC(=O)C1CCN(c2ncnc3c2nc2n3CCCCC2)CC1 | 0 | - | 0 | 9.2µM | 0 | 16µM
N/C(Cc1ccc(Cl)cc1)=N\OC(=O)c1ccccc1 | 0 | 0 | 0 | ? | 0 | ?
Cn1c(C(=O)NCCN2CCN(Cc3ccccc3)CC2)cc2c(=O)n(C)c3ccccc3c21 | 0 | 0 | 0 | 23µM | - | 23µM
C=CCOC(=O)N[C@H](c1cccc(C(F)(F)F)c1)C(C(C)=O)C(C)=O | - | - | - | - | 0 | -
CC(=O)Nc1ccccc1OC(C)C(=O)NC(C)c1ccc(F)cc1 (stereo not given) | 0 | 0 | 0 | ? | 0 | 0
COc1ccc(CSc2ccc(-c3nc4ccccn4c3NCc3ccccc3)cc2OC)cc1 | ? | ? | 0 | 8.2µM | 0 | 9.2µM
COc1ccc(Oc2ncc3nc(-c4cc(F)cc(F)c4)c(=O)n(C[C@H]4CCCO4)c3n2)cc1 | - | - | - | 0 | - | ?
CC1CC(C)CN(C(=O)C(NS(=O)(=O)c2ccc(Br)s2)c2ccccc2)C1 (stereo not given) | ? | 0 | 0 | 15µM | 0 | 18µM
C[C@H]1C=C2C=C[C@H](C)[C@H](CC[C@@H]3C[C@@H](O)CC(=O)O3)[C@H]2[C@@H](OC(=O)[C@@H](C)CCO)C1 | - | - | - | 26.6µM | 0 | 26.6µM
COc1ccc(N2CC(C(=O)Nc3ccccc3-c3nc(-c4ccc(C)cc4)no3)CC2=O)cc1 (stereo not given) | 0 | - | 0 | 0 | 0 | 0
CCC(CC)CC1CN2CCc3cc(OC)c(OC)cc3C2CC1(O)CC (stereo not given) | 0 | 0 | 0 | 8.2µM | - | 8.2µM
CCN(CC(=O)Nc1c(F)cccc1F)C(=O)Cc1csc(-c2ccccc2)n1 | 0 | 0 | 0 | 0 | 0 | 0
Cn1c(=O)c(C(=O)CCl)c(N)n(Cc2ccccc2)c1=O | 0 | -95 | 0 | 4.6µM | 0 | 4.1µM
Cc1ccnc(NS(=O)(=O)c2ccc(-n3cccn3)cc2)c1 | 0 | 0 | 0 | 0 | 0 | 0
O=C(CCN1CCN(Cc2ccccc2)CC1)NNC(=O)c1ccc(Cl)c(Cl)c1 | 0 | ? | 0 | ? | - | 0
Cc1ccccc1CN1C(=O)CSCC1(C)C(=O)NC(C)C (stereo not given) | - | 0 | - | 0 | - | 0
CC1CCN(C(=O)c2cc(Cl)ccc2NC(=O)c2ccco2)CC1 | 0 | 0 | 0 | 0 | 0 | 0
CC(CNc1ccccc1O)C(=O)O (stereo not given) | 0 | 0 | 0 | 26µM | - | ?
O=S(=O)(c1ccc(Cl)cc1)N1CCN(c2ncccn2)CC1 | 0 | 0 | 0 | 0 | 0 | 0
COc1ccc2cc(C3(C)NC(=O)N(CC(=O)N4CCCCC4)C3=O)ccc2c1 (stereo not given) | 0 | 0 | 0 | ? | 0 | 0
CC(/C=C/c1ccc2c(c1)OCO2)=N/NC(=O)c1ccc(C)nc1 | 0 | 0 | 0 | 23µM | 0 | ?
CCOC(=O)c1c(C)n(-c2ccccc2)c2ccc(O)cc12 | ? | 0 | 0 | ? | 0 | 0
Cc1cc(C)c(NC(=O)C(=O)NCCc2csc(-c3ccc(F)cc3)n2)c(C)c1 | 0 | - | 0 | 16.4µM | 0 | 18.4µM
COCCNc1nc(NCCCN(C)C)c2sccc2n1 | 0 | 0 | 0 | 0 | - | 0
C=C[C@]1(C)C[C@@H](OC(=O)CSC(C)(C)CNC(=O)[C@H](N)C(C)C)[C@]2(C)[C@H](C)CC[C@]3(CCC(=O)[C@H]32)[C@@H](C)[C@@H]1O | - | - | - | 0.266µM | - | 0.237µM
SMILES | TGFb SMAD3 inh | IL-1B inflam inh | HepG2 viability | DT40 TDP1 no CPT | TDP1 inh | DT40 TDP1 CPT
COc1ccccc1CNc1nc(NCc2cnc(C)cn2)c2sccc2n1 | 0 | 0 | 0 | ? | - | ?
CCc1ccc(N2C(=O)Cc3c2nc(N)c(C#N)c3N)cc1 | 0 | 0 | 0 | 0 | 0 | 0
O=C(CCCCCn1c(=O)[nH]c2ccccc2c1=O)N1CCN(c2cccc(C(F)(F)F)c2)CC1 | ? | - | 0 | 0.58µM | 0 | 0.58µM
O=C(Nc1ccc(OCC(F)(F)C(F)F)c(C(F)(F)F)c1)c1ccccc1O | ? | ? | 0 | 18µM | 0 | ?
CN1CCN(Cc2cc(Cl)c3cccnc3c2OC(=O)c2cccs2)CC1 | 0 | 0 | 0 | 4.61µM | 0 | 4.61µM
CCC1=C2CC[C@H]3C(=O)N(c4ccccc4)C(=O)[C@H]3[C@H]2[C@@]2(Cc3ccccc3)C(=NCC3CC3)OC(=O)N2C1=O | - | - | - | - | 0 | -
CCc1cccc(NS(=O)(=O)c2c(C)nc3sc(CC)nn3c2=O)c1 | ? | 0 | 0 | 21µM | 0 | ?
COc1ccc(C2/C=C\CN(C(=O)C3CC3)C(C)C(=O)N2Cc2ccc(F)cc2)cc1 (stereo not given) | ? | - | 0 | - | 0 | -
CC(C)(C)OC(=O)N1CCC(NC(=O)c2nc[nH]c2C(=O)N2CCN(c3ccccc3)CC2)CC1 | 0 | 0 | 0 | ? | 0 | ?
Nc1ccc2ncccc2c1N | 0 | 0 | 0 | ? | 0 | ?
COc1cc(NC(=O)c2ccco2)c(OC)cc1NC(=O)CSc1ncc(-c2ccc(F)cc2)[nH]1 | 0 | 0 | 0 | 25.9µM | 0 | ?
Cc1ccc(NC(=O)C2CCCN(C(=O)c3cnn(-c4ccc(F)cc4)c3-n3cccc3)C2)c(Cl)c1 (stereo not given) | 0 | - | 0 | - | 0 | -
O=c1c2ccccc2nnn1CSc1ncnc2ccccc12 | 0 | -81 | 0 | ? | 0 | ?
COc1ccc(S(=O)(=O)N2CCCCCC2)cc1C(=O)N(C)Cc1ccc(C(C)(C)C)cc1 | ? | -72 | 0 | ? | 0 | ?
COc1ccccc1CNC(=O)c1oc2c(c1C)-c1nn(Cc3ccc(Cl)cc3)cc1CC2 | 0 | - | 0 | 20.6µM | 0 | 16.4µM
COc1ccc(/C=C/C(=O)Nc2ccccc2C(=O)O)cc1OC | 0 | - | 0 | ? | 0 | 0
COc1ccccc1-c1nc(CNC(=O)Nc2ccccc2)c(C)o1 | 0 | - | 0 | 0 | 0 | 0
CNC(=S)N(C)/N=C1/C(=O)N(Cc2c(Cl)cccc2Cl)c2ccccc21 | ? | 0 | 0 | 18.4µM | 0 | 14.6µM
COc1cccc(NC(=O)N(C)C[C@H]2OCc3cnnn3CCCC(=O)N([C@H](C)CO)C[C@@H]2C)c1 | 0 | 0 | 0 | 0 | - | 0
Cc1cccc(C)c1NC(=O)[C@H](C)N | - | - | - | - | 0[21 µM] | -
N#CC(CCc1ccccc1[N+](=O)[O-])(CCc1ccccc1[N+](=O)[O-])C(N)=O | 0 | 0 | 0 | ? | - | ?
